Source: PubChem BioAssay AID2732 (Emory University Molecular Libraries Screening Center, 2010)
Several values for one entry are separate records, joined by “and”; a condition that tells them apart may be missing. Equal entries are not always repeated. About 8,200 (3.7%) of roughly 220,000 compounds were called active.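 Rule for the calls: active = compounds that reduced the stress-induced luciferase reporter signal by more than about 70% of percent inhibition (limit read from the data); inactive = the rest.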 For the sample, actives were picked, then their nearest neighbours and some compounds at random.

Experiment: inhibitors of CHOP promoter induction, primary screen, cell-based, unfolded protein response, luciferase reporter (AID 2732);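 note: 0% = tunicamycin plus vehicle and 100% = wells without tunicamycin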
Settings: CHO-K1 CHOP-promoter luciferase, tunicamycin-induced, 15-18 h; at 10 µM; hits give high values

SMILES	inhibition
O=C(O)C(c1ccccc1)C1(O)CCCCC1 (configuration not stated)	3.7% (inactive)
Cn1c(=NC(=O)c2ccc3c(c2)OCCO3)sc2cc(S(C)(=O)=O)ccc21	91.9% (active)
Cc1ccc(C(=O)N/C(=C\c2ccco2)C(=O)NC2CCS(=O)(=O)C2)cc1 (configuration not stated)	10.1% (inactive)
COc1ccc(NC(=O)COC(=O)CNC(=O)C2CCCCC2)cc1	9.71% (inactive)
CCOC(=O)C1=C(C)NC(=O)NC1c1ccccc1 (configuration not stated)	5.41% (inactive)
COc1ccc(OC)c(Nc2nc3ccccc3n3cnnc23)c1	24.5% (inactive)
CC1CCCN(Cc2nc3c(c(=O)n(C)c(=O)n3C)n2CC(=O)c2ccccc2)C1 (configuration not stated)	3.62% (inactive)
CC(c1ccco1)N(C(=O)Nc1ccccc1)C1CCCCC1 (configuration not stated)	36.4% (inactive)
CC(=O)Nc1ccc(NC(=O)c2sc3nc4c(c(-c5ccc(C)cc5)c3c2N)CCC4)cc1	78.3% (active)
CC(C)(C)C(=O)NNC(=O)c1ccc(Oc2cc(Cl)cc(Cl)c2)o1	1.32% (inactive)
COCCCNC(=O)C1CCN(c2ccc(N3CCOCC3)nn2)CC1	-10.8% (inactive)
COc1cc(C=O)ccc1Oc1nnnn1-c1ccccc1	4.01% (inactive)
Cc1ccc2nc(NC(=O)C3CCN(S(=O)(=O)c4ccc5c(c4)oc(=O)n5C)CC3)sc2c1	80.1% (active)
O=C(CSCC(=O)Nc1cccc([N+](=O)[O-])c1)Nc1ccccc1	-4.34% (inactive)
COc1ccc2nc(/N=C(\N)NC(=O)Nc3ccccc3)nc(C)c2c1	29.8% (inactive)
CC(C)C(=O)N1CCN(c2nc(-c3ccccc3)c3c(c2C#N)CC(C)(C)OC3)CC1	26.8% (inactive)
OC(CNCc1ccc2c(c1)OCO2)COc1ccccc1 (configuration not stated)	-20.3% (inactive)
Cc1ccc(C(=O)C[n+]2cc(-c3ccccc3)n3c2CCCCC3)cc1	-15.7% (inactive) and 24.3% (inactive)
CCc1c(C)nc(N2CCN(Cc3ccccc3)CC2)[nH]c1=O	80% (active)
Cc1cc(C)c(NC(=O)CN2C(=O)NC(Cc3ccccc3)C2=O)c(C)c1 (configuration not stated)	11.3% (inactive)
CCC(C)c1ccc(O)c(/C=N/O)c1 (configuration not stated)	71.8% (active)
Cc1nnc(SCC(=O)N/N=C/c2cn(-c3ccccc3)nc2-c2ccc(F)cc2)n1-c1ccccc1	97.1% (active)
C/C(=N\NC(=S)Nc1ccc(C)cc1)c1cc2ccccc2o1	-20.3% (inactive)
O=C(COC(=O)c1ccc(F)cc1)Nc1nc2ccc([N+](=O)[O-])cc2s1	7.2% (inactive)
Cc1cnc(NC(=O)Cn2cnc3c2c(=O)n(C)c(=O)n3C)s1	-10.1% (inactive)
COc1ccccc1OCCC(=O)OCC(=O)NC(=O)NC(C)(C)C	44.9% (inactive)
Cc1nn(Cc2ccc(Cl)cc2)c(Cl)c1/C=N/NC(=O)c1cccnc1	-12.2% (inactive)
